# Screening results (PubChem BioAssay)
# A selection: hits, their analogues and other compounds. The true share with any hit is near 4.7%.
# TRHR PAM: allosterically enhances the human TRH receptor; P34981; TRHR cells, fluo-8 calcium fluorescence, EC20 TRH enhancement; enhancement, % at 2 µM; 360,000 tested, 0.66% active; AID 493056; in the data active = enhancement above about 30%; note: 0% is about no effect
# Target sequence (P34981 whole entry, looked up): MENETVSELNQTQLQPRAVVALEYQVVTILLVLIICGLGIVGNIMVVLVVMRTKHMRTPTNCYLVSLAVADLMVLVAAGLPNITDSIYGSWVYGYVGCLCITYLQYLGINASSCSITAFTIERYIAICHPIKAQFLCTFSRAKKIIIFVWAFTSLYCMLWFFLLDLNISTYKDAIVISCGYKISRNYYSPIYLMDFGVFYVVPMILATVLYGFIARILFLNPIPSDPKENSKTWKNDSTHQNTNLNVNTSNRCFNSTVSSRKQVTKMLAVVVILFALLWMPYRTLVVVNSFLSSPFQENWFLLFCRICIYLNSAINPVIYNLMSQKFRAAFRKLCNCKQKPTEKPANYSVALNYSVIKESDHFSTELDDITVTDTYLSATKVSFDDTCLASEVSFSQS
#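 TRHR-expressing cells loaded with fluo-8 calcium dye were read kinetically (ex 480/em 530) during compound addition, then stimulated with an EC20 of TRH (10 nM final). Enhancement of the Gq-mediated intracellular calcium response was scored.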
# D1 ag: activates the human D1 dopamine receptor. HEK293 T-REx D1 cells, calcium flux, agonist mode. activation, % at 2 µM. 360,000 tested, 1% active. AID 504660; note: 0% is about no effect
#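 Agonism was scored from calcium flux recorded over 180 s (1 read/s) after pintool compound addition, following a 10-cycle baseline. Cells were inducible force-coupled HEK293 TREx D1, plated overnight at 30 C and loaded with no-wash calcium dye.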
# D1 PAM: human D1 dopamine receptor positive modulation. P21728. HEK293 TREx D1 cells, calcium flux, dopamine EC20 potentiation. 360,000 tested, 0.036% active. potentiation, % at 10 µM; in the data active = potentiation above about 30%; note: 0% is about no effect
# TRHR ag: agonists of human TRH receptor; TRHR cells, calcium flux fluo-8, FDSS agonist mode; P34981; 360,000 tested, 0.18% active; activation, % at 2 µM; note: 0% is about no effect
#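 TRHR-expressing cells, plated overnight in medium with 10% serum, were loaded with fluo-8 calcium dye at room temperature. After a 10 s baseline, library compound was pin-added and calcium release was recorded kinetically (ex 480/em 530) as agonist response.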
# D1 antagonist: antagonists of human D1 dopamine receptor | activity change, negative = inhibition, % at 10 µM | P21728 | HEK293 TREx D1 cells, calcium flux, dopamine EC80; stronger effect = lower value | 360,000 tested, 3.2% active; in the data active = activity change below about -30%; note: % is set by controls: 0 for no effect and ±100 for the full control effect
#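 Allosteric or orthosteric antagonism assessed as attenuation of the calcium response to EC80 dopamine, added 180 s after compound, in induced HEK293 Trex D1 cells loaded with no-wash calcium dye.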
# * marks the source's active call; other numbers are inactive results; nt = no result given; ! = a repeat was not active. Cut-off read from the data, not from the text of the source, unless noted: active = activation above about 30%; inactive = the rest.
SMILES,TRHR PAM,D1 ag,D1 PAM,TRHR ag,D1 antagonist
COc1cc(C)nc(NS(=O)(=O)c2ccccc2)n1,23,2,-2,0,-37*
COc1ccc(/C=N/NC(=O)c2cccc([N+](=O)[O-])c2)cc1OC(=O)c1ccccc1,-1,-2,-5,0,-9
Cc1ccc(CNc2c(C=O)c(=O)[nH]c3ccccc23)cc1,11,6,-2,0,-51*
Cc1n[nH]c(=S)n1/N=C/c1ccc(OCc2ccc(Cl)cc2)cc1,0,1,-2,0,-34*
COCCn1c(SCC(=O)Nc2ccc(C(F)(F)F)cc2)nc2c([nH]c3ccccc32)c1=O,-5,0,1,0,14
c1ccc(CC2CCN(c3ncnc4sccc34)CC2)cc1,-9,38*,-8,1,-29
NC(=O)c1c(NC(=O)c2ccncc2)sc2c1CCCC2,-4,1,-2,0,3
CCCOc1ccc(/C=C/C(=O)Nc2ccc([N+](=O)[O-])cc2)cc1,-2,14,-7,1,-43*
COc1ccc(-c2c(C)nn3c(C(F)(F)F)cc(C)nc23)cc1OC,0,2,1,1,-56*
Cc1ccc(S(=O)(=O)N(C)CCCC(=O)Nc2ccc(F)cc2)cc1,-1,3,-3,-1,-13
COc1ccc(-c2cc3nc(C)c(CCC(=O)NC(C)c4ccccc4)c(C)n3n2)c(OC)c1 (stereo not given),2,-1,-1,0,-7
O=C(N/N=C/c1ccc(Cl)s1)C(O)c1ccccc1 (stereo not given),24,4,-11,-2,-37*
Cn1cc(CNCC2CCCO2)c(-c2ccc(Oc3ccccc3)cc2)n1 (stereo not given),2,46*,-3,-2,-23
COC1=C/C(=C/c2c(N)n3nc(-c4ccc(C)cc4)sc3nc2=O)C=CC1=O,0,7,-3,5,14
O=c1oc2ccc3ccccc3c2cc1-c1nnc(Nc2ccccc2F)s1,5,8,-1,3,-9
COc1ccc(N2CCN(C(=O)CCn3nc(C)c(S(=O)(=O)N4CCCC4)c3C)CC2)cc1,7,7,0,-1,-2
O/C=c1\ccc2cccc3nc(C(F)(F)F)nc1c23,-5,17,-9,8,-4
Cc1ccc(OCc2cc(C(=O)NCc3ccc(OC(F)(F)F)cc3)no2)cn1,2,52*,2,2,-27
Cc1cccc(C(=O)NC(=S)NNC(=O)c2ccc(Cl)cc2)c1,4,172*,24,29,34
COc1ccc(-c2csc(NC(=O)c3ccccc3NS(=O)(=O)c3ccc(C)cc3)n2)cc1,-7,9,-9,0,-40*
Cc1ccc(CNC(=O)c2cc(-c3ccc(Cl)cc3)on2)cc1,26,2,0,0,-3
Cc1ccc(-c2nc(CS(=O)CC(=O)NC3CC3)c(C)o2)cc1 (stereo not given),3,0,3,0,12
Brc1cccc(-c2cnn3c(-c4ccccc4)cc(-c4ccccc4)nc23)c1,-2,6,1,0,4
COc1ccc(Cn2ccnc2SCC(=O)NC2CCCC2)cc1,-5,6,4,0,-67*!
c1ccc(N2CCN(c3ncnc4[nH]ncc34)CC2)cc1,0,3,-2,0,-35*
SMILES,TRHR PAM,D1 ag,D1 PAM,TRHR ag,D1 antagonist
COCCNC(=O)c1cccc(C)c1[N+](=O)[O-],2,1,0,0,-33*
O=C(CSc1nc(=O)[nH]c2c1CCCC2)NCc1ccc(Cl)cc1,1,0,0,0,nt
CC(C)=CC(=O)Nc1ccc(S(=O)(=O)Nc2ccccn2)cc1,37*,0,-14,0,10
O=Cc1c(NCc2ccccc2Cl)c2ccccc2[nH]c1=O,-2,3,-1,0,-33*
CC(=O)N1CCSc2ccc(S(=O)(=O)NCc3ccccc3)cc21,1,13,-7,0,4
Cc1ccc(Nc2nc(-c3ccccc3)nc3ccccc23)cc1,-6,1,-4,0,-30*
COc1ccc(C)cc1S(=O)(=O)NC1CCCCCC1,2,2,0,0,-4
COc1ccccc1CNCc1cc(Br)ccc1OC,-6,37*,-3,2,-1
CCOC(=O)C1CCN(c2c(C(=O)c3ccc(C)cc3)cnc3ccc(F)cc23)CC1,6,0,0,0,5
CCc1ccc(OCC(=O)NCC(c2ccc(Cl)cc2)N2CCOCC2)cc1 (stereo not given),9,24,-1,0,-10
CN1CCN(c2ncnc3c2cnn3-c2cccc(Cl)c2)CC1,-2,2,-2,0,-13
Cc1cccc(C)c1NC(=O)N1C2CCC1CC(O)(c1cccnc1)C2 (stereo not given),9,2,5,0,-2
CC1(OC(=O)CCc2ccccc2)C(=O)C=C2C=C(c3ccc(C#N)cc3)N(c3ccccc3)C=C2C1=O (stereo not given),6,7,-5,0,-37*
COc1ccc(-c2cc3nccc(-c4cc(Cl)c(C)cc4O)n3n2)cc1,-1,-1,-2,2,0
Cc1ccc(NC(=O)CN2C(=O)CCc3cc(S(=O)(=O)N4CCOCC4)ccc32)cc1F,-2,1,0,0,1
Cn1cc(S(=O)(=O)CC(=O)N2CCCc3ccccc32)c2ccccc21,0,0,nt,0,-84*
O=C(NCc1ccccn1)c1nc(Cn2ccc([N+](=O)[O-])n2)no1,0,4,-8,0,1
CC(C)(C)OC(=O)N1CCCN(C(=O)Nc2ccc(C(F)(F)F)cc2)CC1,-9,4,-4,-1,-31*
COc1ccc(Nc2cc(C)c3cc(NC(=O)Cc4ccc(Cl)cc4)ccc3n2)cc1,15,2,3,0,-20
COc1cc2c(cc1OC)C(c1ccccc1)N(C(=O)CCl)CC2 (stereo not given),-5,2,-5,4,-32*
Cc1cc(CN2CCN(c3cccc(C)c3C)CC2)cs1,6,13,-8,0,12
Cc1ccc([N+](=O)[O-])c(OCCN2CCC(Cc3ccccc3)CC2)c1,4,27,-13,3,-55*
CCCn1c(/C=C/c2ccco2)nc2ccccc21,-5,9,-2,0,1
COc1ccc(C(CC(=O)O)NC(=O)c2cc3ccccc3oc2=O)cc1OC (stereo not given),4,0,-2,0,3
